Results taken from ChEMBL document CHEMBL1961873, “Compounds: GSK PKIS; Assays: Nanosyn kinase panel” (2012).

Experiments:
[1] = biological target: Sphingosine kinase 1 (Homo sapiens) (UniProt Q9NYA1); details: at 1 µM;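 further: mean SPHK1 inhibition value reported from the GSK PKIS kinase panel screen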
[2] = biological target: T1, Sphingosine kinase 2 (Homo sapiens) (UniProt Q9NRA0); details: at 0.1 µM
T1 sequence (whole entry): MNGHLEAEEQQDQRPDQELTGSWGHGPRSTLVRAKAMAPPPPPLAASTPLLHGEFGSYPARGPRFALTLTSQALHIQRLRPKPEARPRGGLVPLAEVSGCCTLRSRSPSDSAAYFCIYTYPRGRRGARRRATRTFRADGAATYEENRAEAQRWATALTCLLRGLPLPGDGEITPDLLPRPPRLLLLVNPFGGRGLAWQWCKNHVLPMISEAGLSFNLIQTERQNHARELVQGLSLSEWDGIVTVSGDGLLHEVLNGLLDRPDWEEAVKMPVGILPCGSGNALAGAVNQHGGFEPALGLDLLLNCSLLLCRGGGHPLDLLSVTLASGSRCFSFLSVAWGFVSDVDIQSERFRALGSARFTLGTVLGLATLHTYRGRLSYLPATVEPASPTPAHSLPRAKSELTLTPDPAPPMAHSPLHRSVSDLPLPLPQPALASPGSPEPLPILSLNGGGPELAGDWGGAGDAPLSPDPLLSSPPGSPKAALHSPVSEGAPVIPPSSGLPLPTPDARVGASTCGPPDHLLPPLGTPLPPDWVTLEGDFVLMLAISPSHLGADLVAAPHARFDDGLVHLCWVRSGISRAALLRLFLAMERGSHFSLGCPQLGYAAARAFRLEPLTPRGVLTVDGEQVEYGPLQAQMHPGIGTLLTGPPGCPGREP

[3] = biological target: T1, Sphingosine kinase 2 (Homo sapiens); details: at 1 µM
[4] = biological target: Casein kinase II subunit alpha (Homo sapiens) (UniProt P68400); details: at 0.1 µM
[5] = biological target: Casein kinase II subunit alpha (Homo sapiens) (UniProt P68400); details: at 1 µM
[6] = biological target: T2, Inhibitor of nuclear factor kappa-B kinase subunit alpha (Homo sapiens) (UniProt O15111); details: at 0.1 µM
T2 sequence (whole entry): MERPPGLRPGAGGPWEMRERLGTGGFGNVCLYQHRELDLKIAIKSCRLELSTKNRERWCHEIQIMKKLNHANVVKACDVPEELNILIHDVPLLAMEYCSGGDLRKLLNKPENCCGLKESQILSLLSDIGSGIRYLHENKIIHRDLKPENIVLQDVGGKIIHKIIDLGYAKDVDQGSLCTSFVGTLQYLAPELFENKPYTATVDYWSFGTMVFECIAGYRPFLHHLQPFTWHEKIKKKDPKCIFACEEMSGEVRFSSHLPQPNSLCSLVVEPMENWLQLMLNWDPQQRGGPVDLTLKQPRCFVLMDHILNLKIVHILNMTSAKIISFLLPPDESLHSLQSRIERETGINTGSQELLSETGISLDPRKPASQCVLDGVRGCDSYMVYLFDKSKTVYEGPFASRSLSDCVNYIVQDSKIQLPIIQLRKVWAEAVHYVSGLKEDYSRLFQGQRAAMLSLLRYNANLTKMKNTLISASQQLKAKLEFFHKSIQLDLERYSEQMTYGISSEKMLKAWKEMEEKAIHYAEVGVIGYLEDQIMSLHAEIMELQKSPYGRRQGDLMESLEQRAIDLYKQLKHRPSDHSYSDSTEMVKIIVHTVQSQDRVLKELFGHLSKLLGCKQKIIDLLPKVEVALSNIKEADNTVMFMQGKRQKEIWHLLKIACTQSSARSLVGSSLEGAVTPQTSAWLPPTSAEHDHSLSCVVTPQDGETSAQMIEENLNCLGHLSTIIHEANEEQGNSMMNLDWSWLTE

[7] = biological target: T2, Inhibitor of nuclear factor kappa-B kinase subunit alpha (Homo sapiens); details: at 1 µM
[8] = biological target: T3, Inhibitor of nuclear factor kappa-B kinase subunit beta (Homo sapiens) (UniProt O14920); details: at 0.1 µM
T3 sequence (whole entry): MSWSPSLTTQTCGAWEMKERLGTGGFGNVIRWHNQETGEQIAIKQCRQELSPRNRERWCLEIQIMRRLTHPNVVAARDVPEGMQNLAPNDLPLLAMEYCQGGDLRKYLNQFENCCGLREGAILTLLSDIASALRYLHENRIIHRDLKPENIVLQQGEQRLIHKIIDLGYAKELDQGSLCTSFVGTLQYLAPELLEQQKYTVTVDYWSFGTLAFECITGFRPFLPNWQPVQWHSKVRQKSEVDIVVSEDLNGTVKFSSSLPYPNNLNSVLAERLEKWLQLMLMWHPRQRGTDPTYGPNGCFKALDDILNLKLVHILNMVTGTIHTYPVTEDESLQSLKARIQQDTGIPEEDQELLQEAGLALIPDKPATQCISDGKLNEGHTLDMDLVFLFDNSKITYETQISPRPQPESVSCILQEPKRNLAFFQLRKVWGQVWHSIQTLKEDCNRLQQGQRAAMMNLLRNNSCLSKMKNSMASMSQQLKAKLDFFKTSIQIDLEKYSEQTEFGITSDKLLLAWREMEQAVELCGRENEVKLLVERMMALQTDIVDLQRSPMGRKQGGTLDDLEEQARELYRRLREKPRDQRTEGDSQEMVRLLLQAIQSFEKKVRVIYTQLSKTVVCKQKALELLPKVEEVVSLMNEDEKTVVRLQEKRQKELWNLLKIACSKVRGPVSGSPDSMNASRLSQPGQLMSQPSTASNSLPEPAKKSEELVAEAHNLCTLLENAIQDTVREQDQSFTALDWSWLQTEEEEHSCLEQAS

[9] = biological target: T3, Inhibitor of nuclear factor kappa-B kinase subunit beta (Homo sapiens); details: at 1 µM
[10] = biological target: T4, Inhibitor of nuclear factor kappa-B kinase subunit epsilon (Homo sapiens) (UniProt Q14164); details: at 0.1 µM
T4 sequence (whole entry): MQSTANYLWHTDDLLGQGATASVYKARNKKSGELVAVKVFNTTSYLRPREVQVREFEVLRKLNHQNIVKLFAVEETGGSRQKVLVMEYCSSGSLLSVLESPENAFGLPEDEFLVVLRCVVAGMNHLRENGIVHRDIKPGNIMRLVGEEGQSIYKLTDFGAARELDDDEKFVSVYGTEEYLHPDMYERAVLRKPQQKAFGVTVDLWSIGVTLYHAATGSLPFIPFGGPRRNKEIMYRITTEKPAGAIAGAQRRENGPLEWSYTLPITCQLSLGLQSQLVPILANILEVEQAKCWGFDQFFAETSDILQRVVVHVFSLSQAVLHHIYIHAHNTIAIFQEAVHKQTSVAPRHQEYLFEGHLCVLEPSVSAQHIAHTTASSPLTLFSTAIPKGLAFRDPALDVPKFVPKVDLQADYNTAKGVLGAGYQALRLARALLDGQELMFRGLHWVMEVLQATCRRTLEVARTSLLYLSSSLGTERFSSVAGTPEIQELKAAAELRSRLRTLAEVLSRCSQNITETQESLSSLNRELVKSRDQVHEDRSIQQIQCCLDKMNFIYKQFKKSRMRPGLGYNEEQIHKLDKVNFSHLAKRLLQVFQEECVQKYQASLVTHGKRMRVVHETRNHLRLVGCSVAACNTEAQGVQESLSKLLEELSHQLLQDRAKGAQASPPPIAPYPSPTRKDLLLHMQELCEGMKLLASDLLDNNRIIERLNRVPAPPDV

[11] = biological target: T4, Inhibitor of nuclear factor kappa-B kinase subunit epsilon (Homo sapiens); details: at 1 µM
[12] = biological target: T5, Serine/threonine-protein kinase Nek1 (Homo sapiens) (UniProt Q96PY6); details: at 0.1 µM
T5 sequence (whole entry): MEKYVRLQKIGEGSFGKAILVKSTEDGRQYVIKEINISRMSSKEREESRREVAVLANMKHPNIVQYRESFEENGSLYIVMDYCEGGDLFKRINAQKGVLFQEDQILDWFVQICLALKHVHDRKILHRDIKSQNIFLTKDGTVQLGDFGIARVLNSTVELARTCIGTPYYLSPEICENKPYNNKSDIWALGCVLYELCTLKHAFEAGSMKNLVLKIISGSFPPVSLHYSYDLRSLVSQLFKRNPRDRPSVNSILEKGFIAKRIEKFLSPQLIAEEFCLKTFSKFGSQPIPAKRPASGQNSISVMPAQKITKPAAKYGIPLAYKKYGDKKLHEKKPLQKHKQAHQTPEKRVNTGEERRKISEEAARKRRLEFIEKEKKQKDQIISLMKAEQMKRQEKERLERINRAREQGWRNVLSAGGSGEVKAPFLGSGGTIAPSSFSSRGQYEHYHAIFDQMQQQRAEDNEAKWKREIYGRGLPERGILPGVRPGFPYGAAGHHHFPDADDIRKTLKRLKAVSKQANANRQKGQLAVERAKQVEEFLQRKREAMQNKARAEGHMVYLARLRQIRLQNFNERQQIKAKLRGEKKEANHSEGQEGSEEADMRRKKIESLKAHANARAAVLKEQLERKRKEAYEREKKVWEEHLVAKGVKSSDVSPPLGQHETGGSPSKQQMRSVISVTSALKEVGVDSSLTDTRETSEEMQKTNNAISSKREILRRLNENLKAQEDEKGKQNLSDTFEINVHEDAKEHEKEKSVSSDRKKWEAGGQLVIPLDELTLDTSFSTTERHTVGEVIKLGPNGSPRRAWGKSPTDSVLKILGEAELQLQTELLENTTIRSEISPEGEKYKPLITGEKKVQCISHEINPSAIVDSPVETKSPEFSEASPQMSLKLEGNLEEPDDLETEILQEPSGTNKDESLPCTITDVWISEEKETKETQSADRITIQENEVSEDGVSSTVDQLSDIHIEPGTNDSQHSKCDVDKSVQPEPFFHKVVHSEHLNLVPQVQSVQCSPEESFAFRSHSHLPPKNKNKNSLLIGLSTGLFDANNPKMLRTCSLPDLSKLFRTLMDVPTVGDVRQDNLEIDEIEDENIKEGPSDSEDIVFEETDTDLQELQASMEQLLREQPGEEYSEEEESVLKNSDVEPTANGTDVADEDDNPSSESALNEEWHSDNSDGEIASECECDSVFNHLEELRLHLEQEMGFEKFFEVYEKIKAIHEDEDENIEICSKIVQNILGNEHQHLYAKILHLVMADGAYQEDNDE

[13] = biological target: T5, Serine/threonine-protein kinase Nek1 (Homo sapiens); details: at 1 µM
[14] = biological target: T6, Serine/threonine-protein kinase Nek2 (Homo sapiens) (UniProt P51955); details: at 0.1 µM
T6 sequence (whole entry): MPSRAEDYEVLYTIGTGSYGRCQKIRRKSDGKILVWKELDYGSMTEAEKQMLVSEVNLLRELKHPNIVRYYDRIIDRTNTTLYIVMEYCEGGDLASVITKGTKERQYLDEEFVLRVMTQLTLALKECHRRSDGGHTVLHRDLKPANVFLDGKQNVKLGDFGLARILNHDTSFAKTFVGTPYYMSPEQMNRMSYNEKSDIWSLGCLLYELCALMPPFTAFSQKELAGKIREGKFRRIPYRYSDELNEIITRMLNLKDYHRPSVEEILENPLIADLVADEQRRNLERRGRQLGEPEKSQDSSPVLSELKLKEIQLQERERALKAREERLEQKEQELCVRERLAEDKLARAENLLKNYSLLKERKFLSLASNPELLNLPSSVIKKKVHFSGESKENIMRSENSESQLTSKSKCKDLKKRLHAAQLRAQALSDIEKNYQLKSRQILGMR

[15] = biological target: T6, Serine/threonine-protein kinase Nek2 (Homo sapiens); details: at 1 µM
[16] = biological target: Serine/threonine-protein kinase Nek6 (Homo sapiens) (UniProt Q9HC98); details: at 0.1 µM
[17] = biological target: Serine/threonine-protein kinase Nek6 (Homo sapiens) (UniProt Q9HC98); details: at 1 µM
[18] = biological target: Serine/threonine-protein kinase Nek7 (Homo sapiens) (UniProt Q8TDX7); details: at 0.1 µM
[19] = biological target: Serine/threonine-protein kinase Nek7 (Homo sapiens) (UniProt Q8TDX7); details: at 1 µM
[20] = biological target: T7, Serine/threonine-protein kinase Nek9 (Homo sapiens) (UniProt Q8TD19); details: at 0.1 µM;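 further: reported value is the mean percent inhibition of NEK9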
T7 sequence (whole entry): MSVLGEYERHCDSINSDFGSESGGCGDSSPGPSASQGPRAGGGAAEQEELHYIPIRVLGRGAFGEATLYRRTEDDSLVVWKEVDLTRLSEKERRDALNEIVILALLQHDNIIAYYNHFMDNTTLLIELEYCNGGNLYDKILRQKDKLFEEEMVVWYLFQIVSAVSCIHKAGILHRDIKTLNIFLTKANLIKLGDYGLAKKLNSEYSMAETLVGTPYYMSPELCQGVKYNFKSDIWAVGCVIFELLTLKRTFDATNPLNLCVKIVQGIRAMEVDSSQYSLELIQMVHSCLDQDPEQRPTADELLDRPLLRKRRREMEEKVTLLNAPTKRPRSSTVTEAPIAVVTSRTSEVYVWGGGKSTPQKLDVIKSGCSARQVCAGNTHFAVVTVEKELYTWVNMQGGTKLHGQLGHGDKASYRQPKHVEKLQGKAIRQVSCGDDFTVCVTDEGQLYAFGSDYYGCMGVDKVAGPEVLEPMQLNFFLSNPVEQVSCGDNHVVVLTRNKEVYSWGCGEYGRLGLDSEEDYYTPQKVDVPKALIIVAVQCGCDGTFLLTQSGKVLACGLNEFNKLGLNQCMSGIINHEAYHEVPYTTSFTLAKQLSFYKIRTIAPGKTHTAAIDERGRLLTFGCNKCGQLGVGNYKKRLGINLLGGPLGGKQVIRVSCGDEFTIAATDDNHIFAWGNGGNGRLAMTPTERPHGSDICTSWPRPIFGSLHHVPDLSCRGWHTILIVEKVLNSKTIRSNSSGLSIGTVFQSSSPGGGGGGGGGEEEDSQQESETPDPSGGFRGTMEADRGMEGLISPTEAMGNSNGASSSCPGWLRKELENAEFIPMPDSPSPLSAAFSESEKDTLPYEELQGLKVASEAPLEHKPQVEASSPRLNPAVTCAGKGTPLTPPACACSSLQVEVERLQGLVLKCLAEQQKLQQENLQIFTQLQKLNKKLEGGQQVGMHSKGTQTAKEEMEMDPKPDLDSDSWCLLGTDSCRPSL

Chain of Serine/threonine-protein kinase Nek6 (Homo sapiens) (Q9HC98 whole entry): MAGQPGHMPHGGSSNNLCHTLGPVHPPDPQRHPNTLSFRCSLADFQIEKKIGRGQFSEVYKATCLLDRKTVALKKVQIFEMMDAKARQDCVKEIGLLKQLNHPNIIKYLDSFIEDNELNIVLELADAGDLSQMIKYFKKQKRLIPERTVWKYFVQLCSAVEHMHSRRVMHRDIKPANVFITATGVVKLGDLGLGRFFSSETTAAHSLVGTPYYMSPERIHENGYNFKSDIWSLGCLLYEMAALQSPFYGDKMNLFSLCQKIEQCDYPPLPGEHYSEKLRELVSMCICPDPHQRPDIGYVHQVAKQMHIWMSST
Chain of Serine/threonine-protein kinase Nek7 (Homo sapiens) (Q8TDX7 whole entry, looked up): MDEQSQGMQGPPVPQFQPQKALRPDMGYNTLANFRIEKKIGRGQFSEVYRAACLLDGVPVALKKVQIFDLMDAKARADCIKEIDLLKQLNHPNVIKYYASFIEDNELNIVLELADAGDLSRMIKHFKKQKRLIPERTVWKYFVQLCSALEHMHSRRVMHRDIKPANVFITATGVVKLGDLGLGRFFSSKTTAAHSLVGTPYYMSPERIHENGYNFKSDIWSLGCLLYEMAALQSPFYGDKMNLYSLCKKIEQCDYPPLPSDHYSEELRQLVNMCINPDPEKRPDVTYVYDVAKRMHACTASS
Chain of Casein kinase II subunit alpha (Homo sapiens) (P68400 whole entry, looked up): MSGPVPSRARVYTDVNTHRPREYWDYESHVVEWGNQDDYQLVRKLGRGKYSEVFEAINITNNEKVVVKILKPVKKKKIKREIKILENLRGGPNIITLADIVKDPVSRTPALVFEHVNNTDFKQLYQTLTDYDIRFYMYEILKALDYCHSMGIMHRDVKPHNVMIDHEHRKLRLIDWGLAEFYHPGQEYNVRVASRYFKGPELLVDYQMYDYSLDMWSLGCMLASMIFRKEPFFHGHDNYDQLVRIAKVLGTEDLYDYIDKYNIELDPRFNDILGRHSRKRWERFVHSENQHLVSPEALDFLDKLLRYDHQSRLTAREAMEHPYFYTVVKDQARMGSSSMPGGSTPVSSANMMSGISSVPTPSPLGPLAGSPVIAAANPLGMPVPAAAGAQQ
Chain of Sphingosine kinase 1 (Homo sapiens) (Q9NYA1 whole entry): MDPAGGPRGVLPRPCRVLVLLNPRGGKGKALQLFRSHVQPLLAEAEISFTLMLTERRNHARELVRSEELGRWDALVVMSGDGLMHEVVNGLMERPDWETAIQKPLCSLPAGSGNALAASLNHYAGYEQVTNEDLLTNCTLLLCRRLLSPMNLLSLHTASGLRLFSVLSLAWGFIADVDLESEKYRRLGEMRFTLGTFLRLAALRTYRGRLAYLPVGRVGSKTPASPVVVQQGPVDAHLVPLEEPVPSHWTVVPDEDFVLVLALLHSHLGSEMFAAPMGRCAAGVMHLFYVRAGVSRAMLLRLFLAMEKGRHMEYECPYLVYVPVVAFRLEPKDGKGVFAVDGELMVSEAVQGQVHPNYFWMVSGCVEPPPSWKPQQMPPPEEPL

Structure (SMILES): Cc1cccc(-c2n[nH]cc2-c2ccc3ncccc3n2)n1
- inhibition [1]: -1.51%
- inhibition [2]: 0.61%
- inhibition [3]: 0.2%
- inhibition [4]: 1.46%
- inhibition [5]: 4.82%
- inhibition [6]: 2.07%
- inhibition [7]: 5.93%
- inhibition [8]: 0.87%
- inhibition [9]: 0.63%
- inhibition [10]: 0.62%
- inhibition [11]: 2.37%
- inhibition [12]: 2.07%
- inhibition [13]: 2.35%
- inhibition [14]: 1.59%
- inhibition [15]: 1.08%
- inhibition [16]: 1.75%
- inhibition [17]: 3.64%
- inhibition [18]: 2.98%
- inhibition [19]: 1.74%
- inhibition [20]: 1.6%
